# MEX-5 binding: MEX-5 zinc finger RNA-binding disruptors – biochemical, C. elegans, fluorescence polarization, MLPCN library, primary screen; MEX-5/FITC-TCR2 RNA binding; hits give low values; activity score (negative = inhibition of binding), % at 10 µM; hit rate 0.38% among 300,000;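 active = inhibition past about -25% in most replicates, and total fluorescence under double the plate's negative control median, limit read from the data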;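 also: 0% = DMSO and -100% = 5 µM competing unlabeled TCR2 RNA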
# E coli Lon inh: inhibitors of E. coli Lon protease, primary screen, biochemical, fluorescence polarization; hit rate 0.42% among 360,000; purified E. coli Lon protease; inhibition, % at 7.94 µM; P0A9M0; in the data active = inhibition above about 13%, passing the limit was not always enough;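 also: 0% = enzyme with probe and DMSO and 100% = no enzyme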
# GLD-1 RNA inh: GLD-1/TGE RNA complex disruptors, primary screen, biochemical, fluorescence polarization; inhibition, % at 5.96 µM; purified GLD-1 + fluorescein TGE RNA; Female germline-specific tumor suppressor gld-1 (Caenorhabditis elegans), Q17339; hit rate 0.44% among 320,000;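 active = percent inhibition above a per-plate cutoff, the plate mean of test compounds plus 3 SD, cut at about 30% in these data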;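 also: 0% = DMSO wells with GLD-1 and probe and 100% = wells lacking GLD-1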
# EBV gp42 inh: Epstein-Barr virus gp42 inhibitors, primary screen, biochemical, uHTS, fluorescence polarization. Glycoprotein 42 (Epstein-Barr virus (strain AG876)), Q1HVG2. Fluorescence polarization binding assay, mP read-out. inhibition, % (tested at 21.74 µM). hit rate 0.42% among 220,000. AID 1085, 2008; in the data active = inhibition above about 50%
# Target sequence (Q1HVG2 whole entry, looked up): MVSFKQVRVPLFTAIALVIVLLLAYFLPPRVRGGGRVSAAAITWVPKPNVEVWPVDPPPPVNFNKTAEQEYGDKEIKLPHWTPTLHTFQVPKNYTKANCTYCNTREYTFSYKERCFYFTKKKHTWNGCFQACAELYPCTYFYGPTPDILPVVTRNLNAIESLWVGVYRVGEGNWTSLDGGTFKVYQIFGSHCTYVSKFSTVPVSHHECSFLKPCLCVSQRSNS
# BCLXL inh: inhibitors of human Bcl-xL, primary screen, biochemical, fluorescence polarization, HTS; Bcl-2-like protein 1 (Homo sapiens), Q07817; GST-Bcl-xL / FITC-Bim BH3 peptide fluorescence polarization; inhibition, % at 10.9 µM; hit rate 0.7% among 320,000; AID 2129, 2009;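 active = inhibition above the mean of all tested compounds plus 3 SD, cutoff set per campaign, cut at about 30% in these data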;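 also: 0% = DMSO wells and 100% = unlabeled Bim-BH3 peptide competitor; inhibitors lower millipolarization by displacing the labeled peptide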
# Target sequence (Q07817 whole entry, looked up): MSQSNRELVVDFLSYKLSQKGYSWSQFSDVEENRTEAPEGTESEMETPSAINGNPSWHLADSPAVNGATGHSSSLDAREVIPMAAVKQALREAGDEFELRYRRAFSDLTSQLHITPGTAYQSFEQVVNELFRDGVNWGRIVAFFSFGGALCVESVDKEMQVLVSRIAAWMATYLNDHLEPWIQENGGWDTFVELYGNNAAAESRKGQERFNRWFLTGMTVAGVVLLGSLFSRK
# MCL1 BIM primary: inhibitors of MCL1 binding to BIM-BH3, primary screen, biochemical, fluorescence polarization; GST-MCL1 / FITC-Bim-BH3 fluorescence polarization; inhibition, % at 10.9 µM; hit rate 0.68% among 320,000; Induced myeloid leukemia cell differentiation protein Mcl-1 (Homo sapiens), Q07820;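 active = inhibition above the mean inhibition of all tested compounds plus 3 SD, set per campaign, cut at about 40% in these data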;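 also: 0% = DMSO wells and 100% = unlabeled Bim-BH3 peptide control; higher means more loss of mP so more displacement of Bim peptide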
# Bcl-xL conf: Bcl-xL inhibitors blocking Bim BH3 binding, confirmation, counter-screen for MCL1 inhibitor project, biochemical, fluorescence polarization; GST-Bcl-xL / FITC-Bim BH3 peptide FP binding; shares compounds with MCL1 BIM primary; AID 2166, 2009; inhibition, % at 10.9 µM; hit rate 54% among 1,700;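 active = inhibition above a cutoff equal to the mean inhibition of all tested compounds plus 3 SD, cut at about 30% in these data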;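 also: 0% = DMSO wells and 100% = unlabeled Bim BH3 control peptide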
# MCL1 BIM confirm: inhibitors of MCL1 binding to BIM-BH3, confirmation, biochemical, fluorescence polarization, triplicate; shares compounds with MCL1 BIM primary; GST-MCL1 / FITC-Bim-BH3 fluorescence polarization; inhibition, % at 10.9 µM; hit rate 61% among 1,700; AID 2168, 2009;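 active = inhibition above the average of all tested compounds plus 3 SD, cut at about 40% in these data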;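 also: 0% = DMSO wells and 100% = unlabeled Bim-BH3 control peptide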
# Starred values were filed as active, the others as inactive; nt = no result shown. An excerpt weighted towards active compounds, which were near 1.5% of everything screened.
SMILES,MEX-5 binding,E coli Lon inh,GLD-1 RNA inh,EBV gp42 inh,BCLXL inh,MCL1 BIM primary,Bcl-xL conf,MCL1 BIM confirm
O=C(Cc1ccc(NC2=NC3CS(=O)(=O)CC3S2)cc1)NCCc1ccccc1 (stereo not drawn),2,-6,1,nt,2,9,nt,nt
O=C1OC(C(=O)O)Cc2ccccc21 (stereo not drawn),-1,4,5,-5,2,64*,2,5
COC(=O)COc1ccc(C2Nc3c(Cl)ccc(C(=O)O)c3C3C=CCC32)cc1 (stereo not drawn),-24,3,16,-9,43*,53*,34*,32
CS(=O)(=O)N1CCC(C(=O)NCc2ccc(Cl)cc2)CC1,1,4,-2,-11,5,16,nt,nt
Cc1cc(=O)[nH]c(-n2[nH]c3c(c2=O)CCCC3)n1,1,-19,53*,-1,67*,71*,32*,40*
CC1(OC(=O)CCc2ccccc2)C(=O)C=C2C=C(c3ccc(C#N)cc3)N(C3CCCCC3)C=C2C1=O (stereo not drawn),-3,-3,15,14,20,21,nt,nt
O=C1CSC(=S)N1/N=C/c1ccc(O)c(O)c1O,-88*,7,-5,70*,66*,85*,75*,93*
Cc1nn(-c2ccccc2)c(C)c1C(=O)NCc1ccc(S(N)(=O)=O)cc1,2,7,0,nt,-7,-10,nt,nt
Nc1ccc(C(=O)N/N=C\c2cc(N=Nc3cccc4ccccc34)ccc2O)cc1,0,2,4,14,7,66*,12,72*
COc1cc(/C=N/NC(=O)c2ccncc2)ccc1OC(=O)c1cccc(Br)c1,-3,1,-5,nt,0,3,nt,nt
Cc1cc(C)nc(N/N=C/C2=C(N3CCOCC3)C(=C\c3ccc(Cl)cc3)/CC2)n1,-1,-20,8,-2,-2,-5,nt,nt
S=C(Nc1ccc(CN2CCCCC2)cc1)Nc1cccc(Cl)c1Cl,-1,1,-5,nt,7,12,nt,nt
COC(=O)C1=C(O)/C(=C\c2ccc(CNS(=O)(=O)c3ccccc3)o2)N=C1C,-6,1,27,-13,45*,48*,31*,54*
COc1ccccc1/C=c1\sc2nc(-c3ccco3)nn2c1=O,-7,-9,0,-11,21,60*,24,52*
Nn1c(SCC(=O)Nc2ccc(N3CCOCC3)cc2)nnc1-c1ccccc1F,nt,-25,-1,nt,3,8,nt,nt
Cc1ccc(CNc2ccc3c(c2)OCO3)c(C)c1,-2,nt,0,43,127*,144*,72*,90*
CCSc1nnc(CNC(=O)C23CC4CC(CC(C4)C2)C3)n1C1CCCCC1,0,2,2,-18,-1,-7,nt,nt
COc1cc(NC(=S)N2CCN(CCO)CC2)cc(OC)c1,1,-6,4,nt,73*,82*,18,30
Cc1cccc(CSc2nc(N)c(C#N)c(-c3cccs3)c2C#N)c1,-1,-1,4,-2,6,2,nt,nt
Fc1cc2[nH]c(=S)[nH]c2c(Br)c1N1CCSCC1,-2,0,0,nt,3,-2,nt,nt
Cc1ccc(S(=O)(=O)NNC(=O)c2ccccc2O)cc1,0,20,0,-8,16,44*,12,29

# Screens from PubChem BioAssay.
